Records with an inconclusive call do not appear. Active and inactive are the calls of the source. Calls follow the shape of the dose curve; as a rule, active = well fitted inhibition curve with a large enough effect; inconclusive = small, poorly fitted or top-dose-only effect; inactive = flat fitted curve, though single readings scatter. Starred links: 1 amine or outer side, 2 acyl side, 3 side chain; linkers in the order of their positions; H or OH if unused. Non-standard residues stand in square brackets, D forms with d. Residues, ends and D or L forms follow the SMILES beside them. X1 = O=C([C@@H](CC(O)CCl)O[*:1])[*:2]; aIle = CC[C@@H](C)[C@H](N)C(=O)O; NMeV = CN[C@H](C(=O)O)C(C)C; NMeA = CN[C@@H](C)C(=O)O; βAla = NCCC(=O)O

This assay in a line: qHTS for characterization and localization of zebrafish homologs of the human ABCB1 multidrug transporter: empty vector transfected cells. The note with it: empty vector transfected control cells, CellTiter-Glo luminescence viability, 72 h. An excerpt: The zebrafish has emerged as a potential model to study the blood-brain barrier (BBB) given its similarities with mammalian systems. However, little information has been available with regard to homologous ATP-binding cassette transporters expressed at the zebrafish BBB. Two transporters that are highly expressed at the human BBB are P-glycoprotein (P-gp, encoded by the ABCB1 gene) and ABCG2 (encoded by the ABCG2 gene). In this study, we focus on characterization of P-gp homologs in the zebrafish, which has two genes that are homologous to human ABCB1 - abcb4 and abcb5. We generated stably-transfected cell lines to determine their substrate specificities. […] Zebrafish abcb4 also colocalized with claudin 5 expression in brain endothelial cells.
A high-throughput screen was performed as previously described on empty vector transfected cells, P-gp-overexpressing MDR-19 cells and cells transfected with full-length zebrafish abcb4 (ZF Abcb4) or abcb5 (ZF Abcb5). Briefly, cells were plated into 1536-well plates at a density of 500 cells/well in 5 uL media. P-gp substrate compounds (approximately 90) selected from our previous study were then added at varying concentrations using a 1536-head pin tool (Kalypsis, San Diego, CA) and plates were incubated at 37C in 5% CO2 for 72 h. CellTiter-Glo reagent (Promega) was dispensed into the wells, incubated for 5 min and luminescence was read on a ViewLux instrument (Perkin-Elmer).
Cytotoxic compounds were defined as those that yielded a curve class of -1.1, -1.2, -2.1, -2.2, -2.3, or -2.4, a maximum response of >50% and an AC50 of < 10 uM. All compounds from screening analysis were tested in Vector (empty vector control), MDR-19 (P-gp overexpressing), zebrafish abcb4 (ZF Abcb4) and abcb5 (ZF Abcb5) expression cell lines.
1. Tobie D Lee, Olivia W Lee, Kyle R Brimacombe, Lu Chen, Rajarshi Guha, Sabrina Lusvarghi, Bethilehem G Tebase, Carleen Klumpp-Thomas, Robert W Robey, Suresh V Ambudkar, Min Shen, Michael M Gottesman, Matthew D Hall. A High-Throughput Screen of a Library of Therapeutics Identifies Cytotoxic Substrates of P-glycoprotein. […]
Background: Quantitative high-throughput screening tests each substance at several concentrations.
For `C=CCON=C(C[C@H]1O[C@@H]2O[C@]3(C)CC[C@@H]4[C@H](C)CC[C@@H]([C@H]1C)[C@@]24OO3)[C@H]1O[C@@H]2O[C@]3(C)CC[C@H]4[C@H](C)CC[C@@H]([C@@H]1C)[C@@]24OO3`, the Potency was 187 nM (active).
For `CC[C@@H](C)[C@@H]1NC(=O)[C@@H]2CCCN2C(=O)[C@@H](CC(O)CCl)OC(=O)CCNC(=O)[C@H](C)N(C)C(=O)[C@H](C(C)C)N(C)C1=O` (stereo partly drawn) (cyclo([NMeA][βAla][X1]P[aIle][NMeV])) the value was 1390 nM (active); for `C[C@@H]1[C@@H](CC(C[C@H]2O[C@@H]3O[C@]4(C)CC[C@@H]5[C@H](C)CC[C@@H]([C@H]2C)[C@@]35OO4)C[S+](=O)([O-])c2ccc(COC(=O)N(C)C)cc2)O[C@@H]2O[C@]3(C)CC[C@H]4[C@H](C)CC[C@@H]1[C@@]24OO3` (stereo partly drawn), 264 nM (active).

Values taken from PubChem BioAssay AID1508637 (National Center for Advancing Translational Sciences (NCATS), 2021).
